Compounds without any hit were thinned out: in the full panel of roughly 79,000, 15% have a hit. Values without a mark were called inactive. Calls of active or inactive are those of the source. Rule as the data show it: active = growth inhibition above about 70%; inactive = the rest.
Key:
[1] = NCI Yeast Anticancer Drug Screen. Data for the rad50 strain (AID 155);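 also: 0% = growth of vehicle-only cultures of the same strain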; details: S. cerevisiae rad50 strain growth inhibition; at 50.0 µM; hits give high values
Procedure, shortened: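 Readout: growth inhibition relative to vehicle-treated cultures. Compound exposure was carried out in a genetically defined yeast strain deficient in DNA damage repair.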

[2] = NCI Yeast Anticancer Drug Screen. Data for the mec2-1 strain (AID 157); details: S. cerevisiae mec2-1 strain, at 50.0 µM, hits give high values
Procedure, shortened: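 Yeast mec2-1 mutant treated with compound. Readout: growth inhibition vs vehicle controls.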

[3] = NCI Yeast Anticancer Drug Screen. Data for the sgs1 mgt1 strain (AID 161);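 also: 0% = growth of cultures given vehicle only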; details: S. cerevisiae sgs1 mgt1 strain, at 50.0 µM, hits give high values
Procedure, shortened: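 Test agents were incubated with a DNA-repair-mutant yeast strain. Growth was then read and compared against vehicle-treated controls.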

[4] = NCI Yeast Anticancer Drug Screen. Data for the cln2 rad14 strain (AID 165);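 also: 0% = growth equal to vehicle treated cultures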; details: S. cerevisiae cln2 rad14 strain, at 50.0 µM, hits give high values
Procedure, shortened: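 cln2 rad14 yeast strain; compound exposure; growth inhibition read vs vehicle controls.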

[5] = NCI Yeast Anticancer Drug Screen. Data for the bub3 strain (AID 167); details: S. cerevisiae bub3 mutant strain, at 50.0 µM, hits give high values
Procedure, shortened: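 Readout: yeast growth inhibition, expressed relative to vehicle-only wells. The test organism is a mutant strain from a panel with lesions in DNA repair or checkpoint genes.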

[6] = NCI Yeast Anticancer Drug Screen. Data for the mlh1 rad18 strain (AID 175); details: S. cerevisiae mlh1 rad18 strain growth inhibition; at 50.0 µM; hits give high values
Procedure, shortened: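 Yeast w/ defined DNA-repair lesions; compound exposure; growth vs vehicle controls → % inhibition.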

Compound	growth inhibition [1]	growth inhibition [2]	growth inhibition [3]	growth inhibition [4]	growth inhibition [5]	growth inhibition [6]
COc1nc(NC2OCC(OC(C)=O)C(OC(C)=O)C2OC(C)=O)c(-c2csc(N)n2)c(=O)n1C (stereo unspecified)	-1.9%	-21.9%	-14.6%	13.6%	-2.3%	6.85%
O=Nc1ccc(O)c2ncccc12	7.15%	-9.45%	15.7%	-26.6%	1.5%	31%
COc1ccc(C(=O)C(C)(CCC#N)CCC#N)cc1	-10.3%	-6.3%	3.25%	-44.6%	14.3%	2.3%
CCOC(=O)c1c(C(=O)OCC)c(C)n(/N=N/n2c(C)c(C(=O)OCC)c(C(=O)OCC)c2C)c1C	29.3%	9.75%	23.6%	26.3%	-1.45%	12.8%
CCOc1ccc(C(=O)OCCCl)cc1	9.85%	0.75%	-3.1%	5.25%	6.75%	10.6%
O=C1c2c(-c3ccccc3)ccc(-c3ccccc3)c2C2(O)OC1(O)c1c(-c3ccccc3)ccc(-c3ccccc3)c1C2=O	5.65%	4.95%	9.1%	-6.9%	6.4%	-13.9%
COCCNC1CCC2(SCCS2)c2[nH]c3ccccc3c21 (stereo unspecified)	-10.3%	-12.8%	15.1%	-14%	-9%	40.2%
CCOC(=O)CNC1C(NC(C)=O)C(OC)OC2COC(c3ccccc3)OC21 (stereo unspecified)	-7.7%	6.6%	6.7%	-12.3%	-0.75%	-2.4%
CSc1ccc(NC(=O)Nc2ccccc2F)cc1	-7.65%	19.1%	17.2%	-20.5%	39.5%	-9.15%
NC(=O)C1C=Cc2ccccc21 (stereo unspecified)	-6.1%	-19.3%	-18.4%	-14.1%	-16.8%	-35.6%
CC(=O)Nc1ccc(Cc2cc([N+](=O)[O-])cc([N+](=O)[O-])c2)cc1	-0.1%	-14.6%	2.75%	-50.9%	24.9%	-18.6%
CCCC(=O)NC(NC1CCCCC1)(C(=O)OCC)C(F)(F)F (stereo unspecified)	-17.3%	-0.15%	-15.6%	18.4%	-7.25%	-45.1%
Cc1ccc(N=Nc2ccc(C)cc2NC(=O)/C=C/c2ccccc2)cc1	-21.5%	-34.5%	6.65%	8.4%	-6.35%	-8.65%
NC(=O)Nc1ccc(S(=O)(=O)c2ccc(N)cc2)cc1	0.5%	-5.2%	12.5%	-5.35%	4%	-15.7%
O=C1CCC(C(=O)Nc2ccc(Cl)cc2Cl)N1 (stereo unspecified)	-0.15%	3.3%	7.2%	42.4%	3.45%	8.75%
O=S(=O)(SSS(=O)(=O)c1ccc(Cl)c(Cl)c1)c1ccc(Cl)c(Cl)c1	7.8%	4.05%	5.85%	-3.45%	3.65%	11.7%
Cc1nc2ccccc2s1	25.1%	48.2%	7.9%	29%	-1.35%	4.05%
Cc1cc[n+](C2=C([O-])C3=C(C(=O)C2=O)C2c4ccccc4C3c3ccccc32)c(C)c1	98.5% (active)	98.7% (active)	98.8% (active)	98.3% (active)	90.2% (active)	97.5% (active)
Cc1ccc(Sc2ccc3ccccc3c2)nc1	6.75%	-8.2%	-17.6%	-12.2%	5.05%	-16.9%
Cc1ccc(N=C2c3cc([N+](=O)[O-])ccc3-c3ccc([N+](=O)[O-])cc32)cc1	15.1%	-10.1%	0.35%	-18.1%	-4%	-2.25%
Cc1ccc2nnc(NS(=O)(=O)c3cc(C)c(Cl)cc3S)n2n1	-30.3%	-7.75%	-24.9%	-16.9%	-0.9%	-25.4%

Compound	growth inhibition [1]	growth inhibition [2]	growth inhibition [3]	growth inhibition [4]	growth inhibition [5]	growth inhibition [6]
C/C(=N\NC(=S)N1CCCCCC1)c1nccs1	3.95%	0.25%	-1.5%	-18%	-6.9%	2.15%
CC1(O)CC2C=CC1CC2 (stereo unspecified)	9.65%	7.15%	4.6%	4%	9.55%	13.8%
O=C(NNC(=O)c1ccccc1F)c1ccc2ccccc2c1	-15.3%	-13.3%	-8.75%	-2.5%	-2.1%	-6.55%
O=C(OCOC(=O)c1ccccc1)c1ccccc1	-23.1%	-5.95%	-8.6%	-18.5%	-4.7%	-6.55%
CC(NC(=O)NC(C)(C)C)c1ccccc1 (stereo unspecified)	3.05%	-12.9%	-5.05%	-37%	5.2%	4.1%
O=C(O)CC[C@H](NC(=O)c1ccc(-n2nc3ccc(O)cc3nc2=O)cc1)C(=O)O	-6.65%	-8.25%	11.9%	9.95%	33.8%	14.5%
COc1ccc(C(O)C(NCCO)c2ccccc2)cc1 (stereo unspecified)	-1.3%	-19.5%	4.8%	7.15%	-3.85%	7.85%
NC(=O)c1cn(C2OC(CO)C(O)C2O)c(=O)[nH]c1=O (stereo unspecified)	14.2%	-8.8%	-0.1%	18.8%	-12.7%	-5.25%
CCC(=O)OC(OC(=O)CC)c1ccc2c(c1)OCO2	-4.6%	0.7%	4.45%	-18.9%	7.75%	-1%
Nc1nc2nc(-c3ccccc3)[nH]c2c(=O)[nH]1	-3.7%	6.75%	-0.15%	-52.2%	-15.1%	-12.4%
Cc1cc(Cl)ccc1NC(=O)NC(C)(C)COC(=O)Nc1cccc(Cl)c1	26%	-7.3%	23.4%	9.15%	16.1%	27.9%
COc1ccc(C2c3cc4c(cc3OC3(O)CCCC(=O)C23)OCO4)cc1 (stereo unspecified)	-13.2%	15.3%	4.55%	-39.3%	20.6%	-7.4%
CCOC(=O)[C@@]12[C@H](N3C(=O)c4ccccc4C3=O)C(=O)N1CCS2(=O)=O	-1.9%	-5.7%	-29.4%	-22.9%	-1.5%	6.95%
NC(=O)C(=CNC(=S)Nc1ccc(S(N)(=O)=O)cc1)C(N)=O	-10.1%	-31.1%	-16.4%	2.9%	-10.4%	0.5%
COc1cc2c(c(OC)c1OC)-c1ccc(SC)c(=O)cc1[C@@H](NC(=O)C(F)(F)F)CC2	11.1%	-53.7%	-18.1%	-13.8%	-12.7%	-4.75%
Nc1ccc(OCC(O)N2C(=O)c3ccccc3C2=O)cc1 (stereo unspecified)	-46.2%	-39.5%	-32.9%	14.4%	29.9%	-17.9%
CCCC1(CCC)CNC(=O)NC1	0.45%	-3.9%	-5.1%	-11.1%	1.5%	-10.8%
CC(C)(C)c1ccc(-c2nc3ccc(Cl)cc3c(=O)o2)cc1	-26.6%	-24.5%	-7.85%	-48.3%	-17.6%	0.45%
Cc1cccc(NC(=O)/C=C/c2ccccc2)n1	6.15%	-26.5%	-4.3%	-81.3%	9.15%	-22.4%
Cc1ccc(S(=O)(=O)Oc2ccccc2NS(=O)(=O)c2ccccc2)cc1	68.2%	53.2%	76.5% (active)	52.1%	13.5%	48.1%
